These entries were drawn from the full list. The hit rate among all sequences tested is not known here.
B1: il2ra_site1_3nfp_sap_17_mot_HHH_b1_07644_af2_000000110_0001_40_57_H_._HEEHE_2706_0001_0000400054_0000001_0_0001_af2pred_0001_af2pred_1_swapped (protein)
chain: SSSSDALEFVEELAEKAFENNDKFQLRALYKLLREALEKTGNPEAEEVLEKVEELLRELQSSSSS
B2: il2ra_site2_2erj_sap_25_mot_ca9fcc9ace360711d783d1260e4fbff1_0001_1_af2_000000007_0001_15_32_H_._7f39e2d7389de0c2f60e905c27398b6a_0001_1_af2_0001_0000400011_000 … (protein)
chain: SSSSSYEERVEELLEEAEEAYREGDLHAVYRLAVEALHVASELGDQELIRLVAEFVEKISDSSSS
B3: il2ra_site1_2b5i_sap_16_mot_HHH_b1_01419_af2_000000080_0001_42_53_H_._HHH_b1_05266_af2_0001_0000100001_0000001_1_0001_af2pred_dldesign_0_af2pred (protein)
chain: SSSSSNQDEVYRLYKEALRLYKEGKREEAKKVLEEALKLAEKNKDEVAVKELKELLKRLESSSSS
B4: il2ra_site1_1z92_normal_mot_9b3351f2f66fbcc824ad33b4da01f8ef_0001_af2_000000012_0001_16_32_H_._HHH_b1_08171_0001_0000100006_0000001_0 (protein)
chain: SSSSSEEVLKKDLRFAVEARNPSSFRRLAELARRDLKEAGDEEALREFEEFVEELEQELGSSSSS
B5: il2ra_site1_1z92_normal_mot_HHH_b1_00893_000000159_0001_19_35_H_._43152d1d296b358565056a4a32fd9b81_0001_1_af2_0001_0000300029_0000001_0_af2pred_0001_af2pred_1_s … (protein)
chain: DDEELEEKLKEAAENRDVEKLEELLRELLELLGDPAVKFLLEFFERLLKRDEEDAVKNVLRFVSF
B6: il2ra_site1_2b5i_normal_mot_HHH_b1_06428_000000224_0001_1_17_H_._HHH_b1_02461_0001_0000700038_0000001_0_af2pred_dldesign_0_af2pred (protein)
chain: SSSSSSLAEARRLLLETEELLKAGKLEELAKLKKRIDALKAASDDPKVKKIADLINEALESSSSS
B7: il2ra_site2_2erj_normal_mot_c2bf78bdce995293a161f7082e24b401_0001_af2_000000082_0001_17_32_H_._HHH_b1_07868_0001_0000100001_0000001_0 (protein)
chain: SSSSSDEEEIRREVEELLEKVEEVPDLEEAYRLANEALRLASRLQDEELLRLILEVVQRHSSSSS
B8: il2ra_site2_3nfp_normal_mot_HHH_b1_05627_af2_000000038_0001_43_56_H_._HHH_b1_07199_af2_0001_0000600017_0000001_0 (protein)
chain: SSSSDKAEEYLRIALELLEEAIKAGDEESAKSILEVARLAAELHNDEEVEERLEELEELLSSSSS
B9: il2ra_site1_3nfp_normal_mot_HHH_b1_04049_af2_000000244_0001_42_55_H_._d1fb33ed66649044859e967e86ea168f_0001_af2_0001_0000200005_0000001_0 (protein)
chain: TKEKAIEDIIRALKQLPDPEVRELAEEAEELLENGDPEEALKVLKEAAKLLGDPVLEKLIEQYLT
B10: il2ra_site2_3nfp_sap_7_mot_HHH_b2_00746_000000285_0001_20_36_H_._HHH_b2_00413_af2_0001_0000200017_0000001_0_0001 (protein)
chain: SSSSDEVEELLREIRELLEEGDTYEAAQLLVRVSEIAAKLGDPELVKIVLELYKILKEKASSSSS
B11: il2ra_site2_3nfp_normal_mot_HHH_b1_05785_af2_000000002_0001_41_57_H_._HHH_b1_03527_af2_0001_0000800015_0000001_0 (protein)
chain: SSSSDEAEEYVKAALALLEEALEQGDEELFEKLARLIELAIEDLGNPELEERLEELKERGSSSSS
B12: il2ra_site2_2erj_sap_23_mot_ca9fcc9ace360711d783d1260e4fbff1_0001_1_af2_000000007_0001_15_32_H_._HHH_b2_04203_af2_0001_0000300022_0000001_0_0001 (protein)
chain: SSSDREEARVHFLAFRAMRLNNNGNPEEAQKVLEEAKEIAEENNNEELREWLEAMERTIKHSSSS
B13: il2ra_site2_3nfp_sap_18_mot_HHH_b1_07556_000000077_0001_42_55_H_._HHH_b2_07201_0001_0000400029_0000001_0_0001 (protein)
chain: SSSSDEEEEVKRSLEYLKAVAKLHNDEELQEVIEEAERILEEDNDPEKAAEALSEIALKLASSSS
B14: il2ra_site1_2b5i_sap_7_mot_HHH_b1_05947_000000126_0001_42_56_H_._HHH_b1_05810_af2_0001_0000100008_0000001_1_0001_af2pred_0001_af2pred (protein)
chain: SSSSSEEEQRAFELYHEASRAFSNGDKERARELLEEAIELAEEAGDPKIKRELEQFLEMLSSSSS
B15: il2ra_site1_3nfp_sap_21_mot_HHH_b2_04910_af2_000000236_0001_1_18_H_._4946fae19574d7b03d9e348227509a78_0001_0001_0000300023_0000001_0_0001_af2pred_0001_af2pred (protein)
chain: SSSDEREVHKLLKEALEAALKGNPEEARELLEEAERLAKELNNPRAEHTVEKALKSFERARSSSS
B16: il2ra_site2_2erj_normal_mot_76e6e8f7232a9e65eeaab5ff8ecb4c96_0001_000000242_0001_17_31_H_._HHH_eva_0320_af2_0001_0000500007_0000001_1 (protein)
chain: SSTEEEEVRRVVEEAEELIKRGDLEEAEEVLSEAFTLVYELGDEELVILILELAHELVRLLAKSS
B17: il2ra_site2_2erj_normal_mot_af86707857d369f3e1d85dcabc5f9321_0001_000000201_0001_14_29_H_._HHH_b1_07617_0001_0001000035_0000001_1_af2pred_0001_af2pred (protein)
chain: SSSSDEEEQIERLLREARELLEEGDPERAREVVWEAAQLAAESDNEELLKEILELLREIHGSSSS
B18: il2ra_site1_2b5i_normal_mot_HHH_b1_00432_000000039_0001_1_18_H_._HHH_b1_02735_0001_0000300013_0000001_0_af2pred_dldesign_0_af2pred (protein)
chain: SSSSSSDEEIEAAEDLALQALKEKDKEKRKELLEEALRLAQKGKDAKLVAQIQELLERLKSSSSS
B19: il2ra_site2_3nfp_normal_mot_HHH_b2_04451_000000238_0001_21_37_H_._HHH_b2_00723_af2_0001_0000500044_0000001_0 (protein)
chain: SSSSDLEEEVERLIEEVERLLEEGDKHEAAQLLLEATKLVAELNNEELARILLELFELLQKSSSS
B20: il2ra_site1_3nfp_sap_8_mot_d8099cd8ef6a59b9c03de2010570d688_0001_af2_000000259_0001_37_51_H_._HHH_b2_05910_0001_0000100005_0000001_0_0001 (protein)
chain: SAEEFVKRAKELVPPELQELLERALELALKRQDPKLARLLIKAVAAIQQGDPEKAEEVLKELEER
B21: il2ra_site1_2b5i_normal_mot_HHH_b1_08745_af2_000000166_0001_39_57_H_._HHH_b1_05884_0001_0000600032_0000001_0_af2pred_dldesign_0_af2pred (protein)
chain: SSSSSPEIQKLREMFEEADRLFKAGKYEEAKELLEKALKLAKELGANLELRIIQSALEQLESSSS
B22: il2ra_site1_2b5i_sap_15_mot_1dae16775e8f4074d71d019417416b97_0001_af2_000000275_0001_1_12_H_._HHH_b2_07869_0001_0000400013_0000001_1_0001_af2pred_0001_af2pred_1 (protein)
chain: SSSSTDVAREVFRLLEEADRLARNGNPEEAEKLLREAEELAEENGNRALLKFVRAALRALSSSSS
B23: il2ra_site1_2b5i_sap_9_mot_HHH_b2_07540_af2_000000089_0001_1_16_H_._HHH_b1_01333_af2_0001_0000100003_0000001_0_0001_af2pred_0001_af2pred (protein)
chain: SSSSSSEELLELLREADELFKNGNPEEAEKVLERAEELAERNGTKSMLRSVRSMLELLRESSSSS
B24: il2ra_site1_3nfp_sap_6_mot_HHH_b2_06502_000000163_0001_42_55_H_._HEEHE_0113_0001_0000200018_0000001_0_0001 (protein)
chain: SSSSSNDEAWRLLREAYEEFKKAKSREEMRELLEEAERLARELGDERLLRDIEKWLEQMKSSSSS

Target: il2ra, P01589
Assay: yeast display titration

il2ra, P01589, sequence (P01589 whole entry): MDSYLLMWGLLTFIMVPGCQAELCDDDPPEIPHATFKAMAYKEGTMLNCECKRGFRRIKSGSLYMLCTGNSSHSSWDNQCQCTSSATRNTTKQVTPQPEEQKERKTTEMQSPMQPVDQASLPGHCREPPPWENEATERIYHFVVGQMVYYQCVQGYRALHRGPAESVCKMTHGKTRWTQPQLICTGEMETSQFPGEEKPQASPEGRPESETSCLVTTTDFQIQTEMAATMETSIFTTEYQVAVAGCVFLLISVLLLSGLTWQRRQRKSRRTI

Apparent Kd, inactive:
B1 no binding seen
B2 no binding seen
B3 no binding seen
B4 > 1500 nM
B5 > 2780 nM
B6 no binding seen
B7 no binding seen
B8 no binding seen
B9 no binding seen
B10 no binding seen
B11 no binding seen
B12 no binding seen
B13 no binding seen
B14 no binding seen
B15 no binding seen
B16 no binding seen
B17 no binding seen
B18 no binding seen
B19 no binding seen
B20 no binding seen
B21 no binding seen
B22 no binding seen
B23 no binding seen
B24 no binding seen

Reference: PMC10163288
